Data on one sequence can be found in publication PMC7862700, “An all-to-all approach to the identification of sequence-specific readers for epigenetic DNA modifications on cytosine”.

What all share (test): DAPPL (digital affinity profiling via proximity ligation, sequencing); 10 mM Tris-HCl pH 7.5, 50 mM NaCl, 1 mM DTT, 4% glycerol, room temperature, 30 min; GST-TFs on glutathione beads, 16-mer random dsDNA library, 0.1% formaldehyde crosslink after washing; high values mean tight binding
One experiment has as its target T1, FLI1 (Homo sapiens, UniProt Q01543 1-452).
T1 sequence: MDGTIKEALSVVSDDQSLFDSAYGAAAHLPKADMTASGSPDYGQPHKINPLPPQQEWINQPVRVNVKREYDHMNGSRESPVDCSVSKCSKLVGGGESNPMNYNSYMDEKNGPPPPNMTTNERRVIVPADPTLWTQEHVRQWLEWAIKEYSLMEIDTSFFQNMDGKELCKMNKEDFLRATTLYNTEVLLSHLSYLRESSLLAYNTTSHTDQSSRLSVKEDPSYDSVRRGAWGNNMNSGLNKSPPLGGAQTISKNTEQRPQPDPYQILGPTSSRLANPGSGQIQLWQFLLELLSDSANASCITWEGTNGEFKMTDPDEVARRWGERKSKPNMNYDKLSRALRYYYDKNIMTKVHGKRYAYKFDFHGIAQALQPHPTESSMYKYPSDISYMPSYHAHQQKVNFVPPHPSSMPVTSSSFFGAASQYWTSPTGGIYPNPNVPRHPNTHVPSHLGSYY
To be noted: protein: recombinant; tags: N-terminal GST; dsDNA, one strand shown. The method, boiled down:
(§1)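 Each value of binding signal is a hexamer's read frequency for a factor divided by the same hexamer's frequency in the tag-only sample. Barcoded, bead-captured GST fusions of human transcription factors made in yeast were pooled with that sample and incubated with 200 nmole of a random double-stranded 16-mer DNA library in Tris/NaCl/DTT/glycerol buffer at room temperature for 30 min. Washing, 0.1% formaldehyde crosslinking, proximity ligation, PCR and Illumina NextSeq500 sequencing followed.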

The target in the next experiment is T2, ELK1 (Homo sapiens, UniProt P19419 1-428).
T2 sequence: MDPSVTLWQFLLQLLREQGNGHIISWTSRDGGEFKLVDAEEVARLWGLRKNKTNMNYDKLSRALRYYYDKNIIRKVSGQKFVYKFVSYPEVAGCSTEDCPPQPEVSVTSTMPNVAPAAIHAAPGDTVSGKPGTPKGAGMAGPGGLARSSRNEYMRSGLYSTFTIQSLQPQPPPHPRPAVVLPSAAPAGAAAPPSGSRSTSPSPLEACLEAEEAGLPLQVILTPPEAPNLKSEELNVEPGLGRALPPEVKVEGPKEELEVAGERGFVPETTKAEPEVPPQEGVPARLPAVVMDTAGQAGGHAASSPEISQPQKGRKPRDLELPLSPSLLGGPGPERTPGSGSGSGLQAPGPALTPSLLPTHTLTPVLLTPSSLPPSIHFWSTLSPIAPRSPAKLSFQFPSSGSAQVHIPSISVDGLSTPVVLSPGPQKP
Particulars: protein: recombinant; tags: N-terminal GST; dsDNA, one strand shown. The method, boiled down: as §1

In another experiment the target is T3, GABPA (Homo sapiens, UniProt Q06546 1-454).
T3 sequence: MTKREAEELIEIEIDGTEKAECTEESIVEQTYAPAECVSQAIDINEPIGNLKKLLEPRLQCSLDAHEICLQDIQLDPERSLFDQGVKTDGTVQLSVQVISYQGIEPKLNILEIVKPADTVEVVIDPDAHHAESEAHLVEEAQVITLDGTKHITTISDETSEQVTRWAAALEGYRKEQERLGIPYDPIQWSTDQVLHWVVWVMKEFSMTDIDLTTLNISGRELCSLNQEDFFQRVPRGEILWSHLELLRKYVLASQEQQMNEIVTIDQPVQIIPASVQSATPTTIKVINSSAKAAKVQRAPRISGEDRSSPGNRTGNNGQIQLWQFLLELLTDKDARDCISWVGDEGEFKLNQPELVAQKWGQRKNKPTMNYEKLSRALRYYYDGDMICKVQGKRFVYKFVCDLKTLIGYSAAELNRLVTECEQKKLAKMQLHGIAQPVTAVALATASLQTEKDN
Particulars: protein: recombinant; tags: N-terminal GST; dsDNA, one strand shown. The method, boiled down: as §1

Another experiment has as its target T4, ERG (Homo sapiens, UniProt P11308 1-479).
T4 sequence: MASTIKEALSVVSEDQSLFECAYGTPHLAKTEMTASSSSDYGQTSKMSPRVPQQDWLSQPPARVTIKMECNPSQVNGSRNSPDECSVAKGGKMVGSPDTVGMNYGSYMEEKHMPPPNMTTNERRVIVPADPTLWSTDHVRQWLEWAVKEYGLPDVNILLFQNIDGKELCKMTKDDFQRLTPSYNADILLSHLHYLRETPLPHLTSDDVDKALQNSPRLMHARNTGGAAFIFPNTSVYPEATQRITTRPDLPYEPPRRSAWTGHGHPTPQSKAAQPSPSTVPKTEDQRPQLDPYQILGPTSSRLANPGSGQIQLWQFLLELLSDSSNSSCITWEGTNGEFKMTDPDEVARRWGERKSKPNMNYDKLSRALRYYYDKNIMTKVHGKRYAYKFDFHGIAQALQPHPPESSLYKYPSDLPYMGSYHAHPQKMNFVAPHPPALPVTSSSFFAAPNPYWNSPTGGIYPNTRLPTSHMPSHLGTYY
Particulars: protein: recombinant; tags: N-terminal GST; dsDNA, one strand shown. Put shortly: as §1

For a further experiment, the target named is ELF1 (Homo sapiens, UniProt P32519 1-619). To be noted: protein: recombinant; tags: N-terminal GST; dsDNA, one strand shown. Put shortly:
as §1

The target in a further experiment is T5, EHF (Homo sapiens, UniProt Q9NZC4 1-300).
T5 sequence: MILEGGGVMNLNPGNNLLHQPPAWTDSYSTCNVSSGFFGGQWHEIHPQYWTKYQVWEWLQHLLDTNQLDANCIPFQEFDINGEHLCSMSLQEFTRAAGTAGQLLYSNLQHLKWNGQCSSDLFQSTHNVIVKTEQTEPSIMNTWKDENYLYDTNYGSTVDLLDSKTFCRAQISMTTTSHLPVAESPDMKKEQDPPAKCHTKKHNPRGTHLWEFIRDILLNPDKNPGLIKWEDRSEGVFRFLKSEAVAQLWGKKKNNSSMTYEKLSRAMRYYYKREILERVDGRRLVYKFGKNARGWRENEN
To be noted: protein: recombinant; tags: N-terminal GST; dsDNA, one strand shown. The method, boiled down:
as §1

The next experiment addresses SPI1 (Homo sapiens, UniProt P17947 1-270). To be noted: protein: recombinant; tags: N-terminal GST; dsDNA, one strand shown. Put shortly: as §1
The target of the next experiment is SPIB (Homo sapiens, UniProt Q01892 1-262). Particulars: protein: recombinant; tags: N-terminal GST; dsDNA, one strand shown. Put shortly:
as §1

A further experiment concerns the target T6, ELK3 (Homo sapiens, UniProt P41970 1-407).
T6 sequence: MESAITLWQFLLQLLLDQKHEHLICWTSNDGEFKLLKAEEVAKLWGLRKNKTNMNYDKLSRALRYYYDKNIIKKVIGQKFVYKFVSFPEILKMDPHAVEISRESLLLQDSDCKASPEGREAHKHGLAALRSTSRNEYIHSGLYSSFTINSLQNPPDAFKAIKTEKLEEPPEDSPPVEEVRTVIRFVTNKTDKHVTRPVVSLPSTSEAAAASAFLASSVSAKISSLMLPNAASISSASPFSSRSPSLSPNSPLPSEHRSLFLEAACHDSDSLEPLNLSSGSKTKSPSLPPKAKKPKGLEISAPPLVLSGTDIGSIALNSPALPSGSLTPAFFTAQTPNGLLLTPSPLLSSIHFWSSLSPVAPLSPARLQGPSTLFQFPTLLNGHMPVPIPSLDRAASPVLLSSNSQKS
To be noted: protein: recombinant; tags: N-terminal GST; dsDNA, one strand shown. The method, boiled down:
as §1

The target in a further experiment is T7, FEV (Homo sapiens, UniProt Q99581 1-238).
T7 sequence: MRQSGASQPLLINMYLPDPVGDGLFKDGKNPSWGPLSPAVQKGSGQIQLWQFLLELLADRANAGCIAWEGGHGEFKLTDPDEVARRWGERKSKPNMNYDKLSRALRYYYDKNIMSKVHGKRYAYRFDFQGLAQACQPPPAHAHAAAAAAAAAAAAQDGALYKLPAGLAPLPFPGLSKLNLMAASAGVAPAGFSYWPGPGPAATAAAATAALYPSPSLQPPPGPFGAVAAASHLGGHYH
Particulars: protein: recombinant; tags: N-terminal GST; dsDNA, one strand shown. The method, boiled down:
as §1

The next experiment has as its target ETV5 (Homo sapiens, UniProt P41161 1-510). To be noted: protein: recombinant; tags: N-terminal GST; dsDNA, one strand shown. The method, boiled down:
as §1

In a further experiment the target is HSF1 (Homo sapiens, UniProt Q00613 1-529). To be noted: protein: recombinant; tags: N-terminal GST; chain copies: 3; dsDNA, one strand shown. Put shortly:
as §1

In the next experiment the target is ELF4 (Homo sapiens, UniProt Q99607 1-663). To be noted: protein: recombinant; tags: N-terminal GST; dsDNA, one strand shown. Put shortly: as §1
A further experiment concerns the target T8, ELK4 (Homo sapiens, UniProt P28324-2 1-405).
T8 sequence: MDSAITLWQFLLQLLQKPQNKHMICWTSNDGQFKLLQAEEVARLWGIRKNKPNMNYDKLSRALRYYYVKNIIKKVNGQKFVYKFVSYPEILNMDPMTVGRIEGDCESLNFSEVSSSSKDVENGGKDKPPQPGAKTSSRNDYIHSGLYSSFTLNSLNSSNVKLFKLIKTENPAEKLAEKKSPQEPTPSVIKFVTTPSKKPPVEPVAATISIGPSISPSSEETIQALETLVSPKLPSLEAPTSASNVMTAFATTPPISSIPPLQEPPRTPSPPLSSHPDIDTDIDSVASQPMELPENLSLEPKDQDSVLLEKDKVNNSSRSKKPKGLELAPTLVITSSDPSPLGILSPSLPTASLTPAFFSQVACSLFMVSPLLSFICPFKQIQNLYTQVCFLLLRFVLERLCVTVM
Particulars: protein: recombinant; tags: N-terminal GST; dsDNA, one strand shown. Put shortly: as §1

The target of the next experiment is T9, ETV2 (Homo sapiens, UniProt O00321 1-342).
T9 sequence: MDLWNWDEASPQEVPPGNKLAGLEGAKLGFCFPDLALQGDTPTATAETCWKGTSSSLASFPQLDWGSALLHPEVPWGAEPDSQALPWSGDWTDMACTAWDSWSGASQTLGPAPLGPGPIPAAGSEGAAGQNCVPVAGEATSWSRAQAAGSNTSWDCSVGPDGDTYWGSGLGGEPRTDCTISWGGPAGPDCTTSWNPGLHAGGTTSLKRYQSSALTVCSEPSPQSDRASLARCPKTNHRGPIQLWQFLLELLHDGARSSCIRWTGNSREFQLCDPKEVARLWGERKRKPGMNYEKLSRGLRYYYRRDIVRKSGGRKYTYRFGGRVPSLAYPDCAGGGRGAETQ
To be noted: protein: recombinant; tags: N-terminal GST; dsDNA, one strand shown. Put shortly:
as §1

The next experiment deals with T10, ELF3 (Homo sapiens, UniProt P78545 1-371).
T10 sequence: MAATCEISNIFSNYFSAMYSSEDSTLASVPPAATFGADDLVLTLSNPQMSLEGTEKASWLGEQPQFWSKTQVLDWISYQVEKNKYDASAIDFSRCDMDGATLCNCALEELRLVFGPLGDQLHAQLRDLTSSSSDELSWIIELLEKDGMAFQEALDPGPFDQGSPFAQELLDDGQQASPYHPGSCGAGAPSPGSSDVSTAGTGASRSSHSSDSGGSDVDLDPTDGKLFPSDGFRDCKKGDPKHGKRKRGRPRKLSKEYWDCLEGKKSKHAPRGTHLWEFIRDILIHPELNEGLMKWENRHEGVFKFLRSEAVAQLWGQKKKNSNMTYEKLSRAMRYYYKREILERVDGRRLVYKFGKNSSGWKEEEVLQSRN
Particulars: protein: recombinant; tags: N-terminal GST; dsDNA, one strand shown. The method, boiled down:
as §1

For another experiment, the target named is CRX (Homo sapiens, UniProt O43186 1-299). To be noted: protein: recombinant; tags: N-terminal GST; dsDNA, one strand shown. Put shortly:
as §1

The target of another experiment is ETV1 (Homo sapiens, UniProt P50549 1-477). Particulars: protein: recombinant; tags: N-terminal GST; dsDNA, one strand shown. The method, boiled down:
as §1

ELF4, sequence (Q99607 whole entry): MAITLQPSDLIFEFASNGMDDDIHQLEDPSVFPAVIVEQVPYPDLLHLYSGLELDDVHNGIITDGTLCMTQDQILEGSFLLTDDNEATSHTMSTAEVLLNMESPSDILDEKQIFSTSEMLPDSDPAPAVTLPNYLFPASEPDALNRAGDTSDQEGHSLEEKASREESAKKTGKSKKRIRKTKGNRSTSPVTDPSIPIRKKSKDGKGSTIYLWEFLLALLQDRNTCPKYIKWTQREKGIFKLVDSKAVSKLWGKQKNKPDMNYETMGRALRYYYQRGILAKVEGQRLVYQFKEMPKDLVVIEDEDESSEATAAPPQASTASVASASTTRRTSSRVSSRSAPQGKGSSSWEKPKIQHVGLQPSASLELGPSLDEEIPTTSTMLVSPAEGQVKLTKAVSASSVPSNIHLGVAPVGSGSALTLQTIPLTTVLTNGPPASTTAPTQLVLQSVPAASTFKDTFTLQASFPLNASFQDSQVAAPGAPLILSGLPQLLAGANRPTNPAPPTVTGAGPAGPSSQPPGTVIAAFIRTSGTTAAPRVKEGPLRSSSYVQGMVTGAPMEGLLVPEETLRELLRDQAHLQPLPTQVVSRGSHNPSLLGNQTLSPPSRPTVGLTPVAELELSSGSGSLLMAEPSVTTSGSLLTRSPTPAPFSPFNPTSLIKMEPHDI
ETV5, sequence (P41161 whole entry): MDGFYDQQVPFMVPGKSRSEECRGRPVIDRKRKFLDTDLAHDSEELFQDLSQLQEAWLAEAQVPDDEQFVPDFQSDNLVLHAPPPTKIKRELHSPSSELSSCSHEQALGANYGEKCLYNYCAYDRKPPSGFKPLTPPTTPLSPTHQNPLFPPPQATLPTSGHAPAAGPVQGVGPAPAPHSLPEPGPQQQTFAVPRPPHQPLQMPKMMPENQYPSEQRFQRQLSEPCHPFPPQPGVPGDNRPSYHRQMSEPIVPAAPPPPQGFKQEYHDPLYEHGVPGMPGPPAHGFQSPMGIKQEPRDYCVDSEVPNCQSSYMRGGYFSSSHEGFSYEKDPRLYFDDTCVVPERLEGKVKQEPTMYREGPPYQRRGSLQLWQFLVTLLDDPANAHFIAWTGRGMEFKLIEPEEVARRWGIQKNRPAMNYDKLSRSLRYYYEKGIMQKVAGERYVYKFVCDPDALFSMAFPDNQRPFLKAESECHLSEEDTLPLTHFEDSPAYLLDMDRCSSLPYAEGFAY
SPIB, sequence (Q01892 whole entry): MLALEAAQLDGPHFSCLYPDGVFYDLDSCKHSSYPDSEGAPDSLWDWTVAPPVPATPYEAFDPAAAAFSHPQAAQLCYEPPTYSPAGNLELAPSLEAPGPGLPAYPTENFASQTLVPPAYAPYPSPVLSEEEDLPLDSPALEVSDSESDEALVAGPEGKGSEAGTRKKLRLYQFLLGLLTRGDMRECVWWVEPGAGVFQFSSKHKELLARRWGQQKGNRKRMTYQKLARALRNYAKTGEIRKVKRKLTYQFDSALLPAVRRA
HSF1, sequence (Q00613 whole entry): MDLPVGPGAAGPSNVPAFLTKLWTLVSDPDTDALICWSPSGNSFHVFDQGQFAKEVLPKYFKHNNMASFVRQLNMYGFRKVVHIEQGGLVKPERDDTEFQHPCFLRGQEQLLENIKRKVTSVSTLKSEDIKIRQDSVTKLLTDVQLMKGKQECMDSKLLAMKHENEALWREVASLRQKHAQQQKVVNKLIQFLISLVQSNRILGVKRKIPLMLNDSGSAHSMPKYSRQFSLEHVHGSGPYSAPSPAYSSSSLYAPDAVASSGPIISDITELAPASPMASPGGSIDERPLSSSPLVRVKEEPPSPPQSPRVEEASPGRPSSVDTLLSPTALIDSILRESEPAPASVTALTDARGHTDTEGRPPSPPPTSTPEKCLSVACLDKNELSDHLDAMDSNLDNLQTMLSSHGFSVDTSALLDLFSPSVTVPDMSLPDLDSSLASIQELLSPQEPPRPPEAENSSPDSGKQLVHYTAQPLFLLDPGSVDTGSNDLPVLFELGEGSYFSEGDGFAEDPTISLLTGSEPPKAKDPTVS
ETV1, sequence (P50549 whole entry): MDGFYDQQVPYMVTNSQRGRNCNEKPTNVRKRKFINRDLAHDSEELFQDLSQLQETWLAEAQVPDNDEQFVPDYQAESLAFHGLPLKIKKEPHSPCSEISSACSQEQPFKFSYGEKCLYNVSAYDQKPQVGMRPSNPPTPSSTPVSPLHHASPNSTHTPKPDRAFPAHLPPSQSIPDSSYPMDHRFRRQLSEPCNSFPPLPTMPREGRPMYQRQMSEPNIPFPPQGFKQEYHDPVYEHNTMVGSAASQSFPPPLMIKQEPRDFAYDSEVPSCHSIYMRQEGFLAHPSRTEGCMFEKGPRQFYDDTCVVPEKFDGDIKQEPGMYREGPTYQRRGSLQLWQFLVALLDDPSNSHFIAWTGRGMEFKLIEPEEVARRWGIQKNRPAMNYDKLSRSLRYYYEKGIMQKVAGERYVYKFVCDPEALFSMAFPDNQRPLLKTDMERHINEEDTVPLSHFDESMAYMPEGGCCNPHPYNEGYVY
ELF1, sequence (P32519 whole entry): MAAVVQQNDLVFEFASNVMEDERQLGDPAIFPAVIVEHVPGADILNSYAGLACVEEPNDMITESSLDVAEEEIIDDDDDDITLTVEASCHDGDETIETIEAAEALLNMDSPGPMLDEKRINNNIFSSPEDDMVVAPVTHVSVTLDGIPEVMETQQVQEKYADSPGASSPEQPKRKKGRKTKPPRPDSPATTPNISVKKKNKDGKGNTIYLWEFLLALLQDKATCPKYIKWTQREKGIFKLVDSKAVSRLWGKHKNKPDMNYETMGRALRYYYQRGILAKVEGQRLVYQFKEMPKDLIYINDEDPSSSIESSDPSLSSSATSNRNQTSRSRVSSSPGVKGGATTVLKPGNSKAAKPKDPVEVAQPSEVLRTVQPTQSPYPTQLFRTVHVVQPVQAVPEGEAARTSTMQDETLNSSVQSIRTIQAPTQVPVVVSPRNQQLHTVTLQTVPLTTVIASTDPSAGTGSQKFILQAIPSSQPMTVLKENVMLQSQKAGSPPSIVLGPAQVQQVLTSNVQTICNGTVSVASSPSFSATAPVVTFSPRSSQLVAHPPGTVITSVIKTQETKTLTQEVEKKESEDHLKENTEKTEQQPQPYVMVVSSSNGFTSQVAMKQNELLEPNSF
CRX, sequence (O43186 whole entry): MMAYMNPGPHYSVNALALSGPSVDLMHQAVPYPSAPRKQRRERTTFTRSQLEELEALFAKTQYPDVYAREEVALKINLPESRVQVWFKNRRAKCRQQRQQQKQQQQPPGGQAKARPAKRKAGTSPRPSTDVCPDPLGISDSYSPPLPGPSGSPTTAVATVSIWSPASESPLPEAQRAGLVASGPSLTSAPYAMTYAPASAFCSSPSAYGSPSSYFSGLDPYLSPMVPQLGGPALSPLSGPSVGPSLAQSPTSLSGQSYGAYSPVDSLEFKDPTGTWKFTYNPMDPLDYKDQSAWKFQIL

GTTTTA: the binding signal with FLI1 is 1.17 fold enrichment (6-mer frequency, TF over GST control); with ELK1 it was 1.05 fold enrichment (6-mer frequency, TF over GST control); in the experiment with GABPA, 1.14 fold enrichment (6-mer frequency, TF over GST control); with ERG, 1.07 fold enrichment (6-mer frequency, TF over GST control); with ELF1 it was 1.07 fold enrichment (6-mer frequency, TF over GST control); with EHF it was 1.11 fold enrichment (6-mer frequency, TF over GST control). The binding signal in the experiment with SPI1 was 1.12 fold enrichment (6-mer frequency, TF over GST control); in the experiment with SPIB, 1.16 fold enrichment (6-mer frequency, TF over GST control); with ELK3, 1.08 fold enrichment (6-mer frequency, TF over GST control); in the experiment with FEV, 1.08 fold enrichment (6-mer frequency, TF over GST control); with ETV5 it was 1.07 fold enrichment (6-mer frequency, TF over GST control); with HSF1 it was 1.17 fold enrichment (6-mer frequency, TF over GST control). Further, the binding signal with ELF4 is 1.15 fold enrichment (6-mer frequency, TF over GST control); in the experiment with ELK4, 1.07 fold enrichment (6-mer frequency, TF over GST control); in the experiment with ETV2, 1.1 fold enrichment (6-mer frequency, TF over GST control); with ELF3, 1.06 fold enrichment (6-mer frequency, TF over GST control); in the experiment with CRX, 1.41 fold enrichment (6-mer frequency, TF over GST control); with ETV1 it was 1.13 fold enrichment (6-mer frequency, TF over GST control).
